NPR1 antag: antagonists of human natriuretic peptide receptor Npr1 | P16066 | HEK293 hNpr1 GloSensor cGMP, ANP-stimulated luminescence | Potency, µM (doses to about 46.3 µM), without a hit: at the top dose activity change, negative = inhibition, usual class: inhibitors | actives 1.6% (n = 76,000) | AID 1347048; calls by dose curve; note: nearly all actives have a fitted effect of over 60% in size
Target sequence (P16066 whole entry, looked up): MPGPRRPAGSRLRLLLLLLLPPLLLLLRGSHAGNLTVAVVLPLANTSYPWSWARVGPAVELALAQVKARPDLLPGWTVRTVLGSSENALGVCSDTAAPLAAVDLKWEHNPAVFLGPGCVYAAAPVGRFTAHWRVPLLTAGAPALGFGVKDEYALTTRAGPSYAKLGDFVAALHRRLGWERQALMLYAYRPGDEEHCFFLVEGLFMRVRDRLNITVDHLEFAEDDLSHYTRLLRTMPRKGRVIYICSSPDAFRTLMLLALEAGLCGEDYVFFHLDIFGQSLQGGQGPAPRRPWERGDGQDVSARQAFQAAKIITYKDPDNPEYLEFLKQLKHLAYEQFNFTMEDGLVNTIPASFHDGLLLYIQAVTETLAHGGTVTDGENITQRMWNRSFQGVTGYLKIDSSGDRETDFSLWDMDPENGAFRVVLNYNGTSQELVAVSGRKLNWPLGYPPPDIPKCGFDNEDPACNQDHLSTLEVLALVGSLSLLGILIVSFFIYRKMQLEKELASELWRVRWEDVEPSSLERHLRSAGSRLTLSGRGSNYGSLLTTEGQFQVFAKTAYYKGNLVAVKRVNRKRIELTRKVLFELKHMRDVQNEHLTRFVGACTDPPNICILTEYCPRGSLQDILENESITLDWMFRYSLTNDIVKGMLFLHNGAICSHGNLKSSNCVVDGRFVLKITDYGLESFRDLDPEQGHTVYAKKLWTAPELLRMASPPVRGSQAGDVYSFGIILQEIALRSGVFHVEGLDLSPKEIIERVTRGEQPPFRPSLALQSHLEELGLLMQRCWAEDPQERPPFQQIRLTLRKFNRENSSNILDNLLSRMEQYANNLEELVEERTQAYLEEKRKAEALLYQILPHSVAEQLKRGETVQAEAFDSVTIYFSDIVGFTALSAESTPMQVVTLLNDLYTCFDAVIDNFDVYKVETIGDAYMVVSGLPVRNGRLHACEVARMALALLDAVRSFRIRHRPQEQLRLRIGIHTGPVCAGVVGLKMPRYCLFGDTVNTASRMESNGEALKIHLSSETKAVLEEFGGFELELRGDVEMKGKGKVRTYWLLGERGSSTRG
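HEK293 cells stably expressing human Npr1 and cGMP GloSensor pGS-40F, loaded 2 h with 2% GloSensor reagent, given compound 30 min at room temperature. Luminescence read before and 20 min after 0.1 nM hNppA.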
SNCA viab count: counter-screen for SNCA expression inhibitors: cell viability; HEK-293-SNCA-luc viability, GF-AFC fluorescence, 24 h; Potency, µM (highest dose often 57.1 µM), without a hit: at the highest dose activity change, negative = cytotoxicity, usual class: cytotoxic; actives 0.12% (n = 150,000);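 note: 0% = DMSO-treated cells and -100% = medium-only wells without cells; nearly all actives have a fitted effect of over 30% in size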
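Cytotoxicity counterscreen: after 24 h compound treatment of genome-edited SNCA-luciferase HEK-293 cells, live-cell protease substrate GF-AFC read by fluorescence after 30 min; activity scaled between DMSO (0%) and medium-only (-100%), curves Hill-fitted.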
NIH3T3 tox: NIH 3T3 cell cytotoxicity; NIH 3T3 viability, CellTiter-Glo ATP luminescence, 48-72 h; Potency, µM (titrated, usually from 96.7 µM), inactives show top-dose activity change, negative = cytotoxicity, hits mostly inhibitors; actives 4.3% (n = 94,000); note: nearly all actives have a fitted effect of over 55% in size
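Luminescent ATP readout (CellTiter-Glo, 10 min RT) after 48 or 72 hr compound exposure of NIH 3T3 cells seeded at 400 cells/well in 1536-well format; quantitative HTS.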
Luciferase inh: Photinus pyralis luciferase inhibition | Potency, µM (top dose mostly 115 µM), hits mostly inhibitors | purified P. pyralis luciferase, luminescence, biochemical | P08659 | actives 2.5% (n = 76,000); note: nearly all actives have a fitted effect of over 65% in size
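Inhibitors were tested against purified firefly luciferase in a biochemical, low-substrate format (both substrates at 10uM) and luminescence measured with a CCD imager.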
SNCA expr inh: reduces expression of the alpha-synuclein gene | HEK-293 SNCA-luciferase knock-in, luminescence, 24 h | Potency, µM (highest dose often 57.2 µM), without a hit: top-dose activity change, negative = inhibition, actives largely listed as inhibitors | actives 0.17% (n = 140,000) | AID 1671194;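 note: plate controls were DMSO cells for no effect and cell-free wells for full effect; nearly all actives have a fitted effect of over 45% in size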
HEK293 tox: HEK 293 cell cytotoxicity; HEK 293 viability, ATP luminescence (CellTiter-Glo), 48-72 h; Potency, µM (top dose mostly 115 µM), without a hit: at the top dose activity change, negative = cytotoxicity, hits mostly inhibitors; actives 6.6% (n = 94,000); AID 1345083; note: nearly all actives have a fitted effect of over 60% in size
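HEK 293 seeded at 250 cells/well receive compound via pintool. After 48 or 72 hr at 37 degree Celsius, 5% CO2 and 95% humidity, CellTiter-Glo is dispensed and luminescence read following 10 min at room temperature.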
Numbers without * were called inactive; [ ] = remark or other dose. Only some compounds are listed: those with a hit (about 7.4% of all), similar ones and a draw of the others. Unless noted, calls come from the whole dose curve; as a rule, active = well fitted curve in the direction sought with a large enough effect; inconclusive = small, poorly fitted or top-dose-only effect, or another doubt; inactive = no such curve, though single readings can be large; an effect the other way counts as inactive or inconclusive. Unless noted, % is set by controls: 0 for no effect and ±100 for the full control effect; potency is the fitted concentration of half-maximal effect.

`COc1cc2c(cc1OC)C(CNC(=O)c1ccco1)N(C(=O)Nc1cccc(F)c1)CC2` (stereo not given) gave NPR1 antag 1%, SNCA viab count -5%, NIH3T3 tox -19%, Luciferase inh inactive, SNCA expr inh -24% and HEK293 tox 45µM*.
Screening C=CCn1cc2c3c(cccc31)[C@H](CC(C)C)N[C@H](C(=O)N1CCN(C)CC1)C2 returned NPR1 antag -5%[70.6 µM], SNCA viab count -10%[87.6 µM], NIH3T3 tox 63µM*, Luciferase inh inactive, SNCA expr inh -18%[87.6 µM] and HEK293 tox 79µM*.
Cc1ccccc1-c1cc2c(nc1-c1ccccc1)nc(C(=O)NCCN(C)C)n2C was read as NPR1 antag inconclusive, SNCA viab count -30%[87.6 µM], NIH3T3 tox 25µM*, Luciferase inh inactive, SNCA expr inh 0%[87.6 µM] and HEK293 tox 35µM*.
CCC1=C(C(=O)OC)C(c2cccc(C)c2)N2C(CC(=O)Nc3ccc(OC)cc3)=CSC2=N1 (stereo not given) was read as NPR1 antag -13%, SNCA viab count -20%, NIH3T3 tox inconclusive, Luciferase inh inactive, SNCA expr inh -29% and HEK293 tox 40µM*.
CN(C)c1nc(N)nc(CNC(=O)c2csc(Cc3ccccc3)n2)n1 was read as NPR1 antag 7%, SNCA viab count -2%, NIH3T3 tox 2%, Luciferase inh inactive, SNCA expr inh 32% and HEK293 tox inconclusive.
Cc1nc(N2CCC(NC(=O)c3ccccc3F)CC2)cc(C(F)(F)F)n1 was read as NPR1 antag -12%, SNCA viab count 3%, NIH3T3 tox -8%, Luciferase inh inactive, SNCA expr inh -15% and HEK293 tox -2%.
O=C(Cc1ccccc1)N1CCCC2(CC(c3cccc(C(F)(F)F)c3)=NO2)C1 (stereo not given) was read as SNCA viab count -14%, NIH3T3 tox inconclusive, SNCA expr inh 108% and HEK293 tox inconclusive.
Cc1ccc(NC(=O)N2CCc3c(C(=O)NCCCN4CCCC4=O)cccc32)cc1 was read as NPR1 antag 1.4µM*, SNCA viab count 2%, NIH3T3 tox inconclusive, Luciferase inh 0.28µM*, SNCA expr inh 2µM* and HEK293 tox 45µM*.
`Cc1cc(C)cc(-c2ccc(CN3CCCC(NC(=O)c4ccc(Cl)nc4)C3)cc2)c1` (stereo not given) gave SNCA viab count 9%[12.5 µM], NIH3T3 tox -12%, SNCA expr inh -3% and HEK293 tox inconclusive.
Screening CS(=O)(=O)N1CCOc2ccc(CCC(=O)NCc3ccccn3)cc2C1 returned NPR1 antag 3%, SNCA viab count 7%[12.5 µM], NIH3T3 tox -23%, Luciferase inh inactive, SNCA expr inh 15% and HEK293 tox -25%.
COc1ncccc1-c1cc(-c2cccnc2)c2cncn2c1 was read as NPR1 antag 1%[70.6 µM], SNCA viab count -3%[87.6 µM], NIH3T3 tox inconclusive, Luciferase inh inactive, SNCA expr inh 23%[87.6 µM] and HEK293 tox inconclusive.
`COc1ccc(F)cc1-c1ccc(CN2CCC(N[S+](=O)([O-])c3ccc(C)cc3)C2)cc1` (stereo not given) gave NIH3T3 tox 28µM* and HEK293 tox 32µM*.
Screening CC1(c2ccccc2)N(Cc2cccnc2)C(=O)OC12CCN(C(=O)c1ccc(Oc3ccccc3)cc1)CC2 (stereo not given) returned NPR1 antag -14%, SNCA viab count -29%, NIH3T3 tox inconclusive, Luciferase inh inactive, SNCA expr inh -32% and HEK293 tox 25µM*.
`CN1Cc2ccc(C(=O)Nc3ccc4cn[nH]c4c3)cc2OCC1=O` gave NPR1 antag -2%[70.6 µM], SNCA viab count 4%[87.6 µM], NIH3T3 tox inconclusive, Luciferase inh 32µM*, SNCA expr inh 79%[87.6 µM] and HEK293 tox -23%[172 µM].
For COc1ccc(-c2cc(N3CCCC(NC(=O)c4cccc(OC)c4OC)C3)n[nH]2)cc1 (stereo not given) the results were NPR1 antag -11%, SNCA viab count -12%, NIH3T3 tox inconclusive, Luciferase inh inconclusive, SNCA expr inh 35% and HEK293 tox inconclusive.
`Cn1nc(-c2ccncc2)cc1NC(=O)c1ccc(C(F)(F)F)cc1` gave SNCA viab count -8%, NIH3T3 tox inconclusive, SNCA expr inh -15% and HEK293 tox 11µM*.
Screening Cc1ccc(-c2cc(N3CCC(CNC(=O)c4ccc[nH]4)CC3)n[nH]2)cc1 returned NPR1 antag -1%, SNCA viab count 7%, NIH3T3 tox inconclusive, Luciferase inh inconclusive, SNCA expr inh 16% and HEK293 tox inconclusive.
`COc1ccccc1-c1cc(N2CCOCC2=O)c2cncn2c1` gave NPR1 antag -9%[70.6 µM], SNCA viab count -14%[87.6 µM], NIH3T3 tox 100µM*, Luciferase inh inactive, SNCA expr inh -6%[87.6 µM] and HEK293 tox -43%[172 µM].
Screening c1ccc(CCN2CCNc3cc(NCCN4CCOCC4)ncc3C2)cc1 returned NPR1 antag 0%[70.6 µM], SNCA viab count inconclusive, NIH3T3 tox inconclusive, Luciferase inh inactive, SNCA expr inh 0%[87.6 µM] and HEK293 tox inconclusive.
Screening O=C(CNC(=O)c1cccc(-c2ccsc2)c1)NCc1ccc(C(F)(F)F)cc1 returned SNCA viab count -5%[12.5 µM], NIH3T3 tox -24%, SNCA expr inh 0% and HEK293 tox -9%.
Screening CN(C)c1cc(=O)c2ccnc(-c3ccc(F)c(Cl)c3)c2o1 returned NPR1 antag 5%[70.6 µM], SNCA viab count 9%[87.6 µM], NIH3T3 tox inconclusive, Luciferase inh inactive, SNCA expr inh 1%[87.6 µM] and HEK293 tox 0%[172 µM].
`O=C1NC2(CCN(Cc3ccsc3)C2)COc2ccccc21` (stereo not given) gave NPR1 antag 4%[70.6 µM], SNCA viab count -4%[87.6 µM], NIH3T3 tox 40µM*, Luciferase inh inactive, SNCA expr inh 34%[87.6 µM] and HEK293 tox inconclusive.
Screening O=C(c1ccsc1)N1CCCn2cc(-c3ccccc3F)nc21 returned NPR1 antag -4%, SNCA viab count -5%, NIH3T3 tox inactive, Luciferase inh 35µM*, SNCA expr inh 147% and HEK293 tox -13%.

Screening data deposited in PubChem BioAssay by National Center for Advancing Translational Sciences (NCATS).
